According to the supplement of paper PMC10849652:
About 8,800 targets were measured; listed, in parts, are those with a hit and a random draw of the rest. About 0.5% of all pairs of compound and target were hits.

Assays:
Assay in all cases: log2 fold change, soluble protein after heating vs DMSO (PISA); higher = thermal stabilisation; K562 lysate, 10 uM; active = over 0.2 and 3.5 SD of the protein, either way, in both replicates (recomputed)
nilotinib = compound: Cc1cn(-c2cc(NC(=O)c3ccc(C)c(Nc4nccc(-c5cccnc5)n4)c3)cc(C(F)(F)F)c2)cn1 [nilotinib]
How it was run: (§1)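 The values are log-two fold changes in thermal stability compared with solvent controls and come from duplicates. They were obtained by TMTpro 16plex LC-MS/MS, with channel sums equalised, on the supernatant after 21,000xg for 90 min. That supernatant came from crude K562 extract at 1 mg/mL protein treated with 10 μM compound for 30 min, heated for 3 min across 48°C-58°C, pooled and brought to 0.5% NP-40 at 4°C.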

[1] = compound: Cc1nc(Nc2n[nH]c3c2CN(C(=O)N[C@H](CN(C)C)c2ccccc2)C3(C)C)c2sccc2n1
How it was run: as §1

dasatinib = compound: Cc1nc(Nc2ncc(C(=O)Nc3c(C)cccc3Cl)s2)cc(N2CCN(CCO)CC2)n1 [dasatinib]
How it was run: as §1

[2] = compound: Cc1ncc(-c2ccnc(Nc3ccc(S(C)(=O)=O)cc3)n2)n1C(C)C
How it was run: as §1

[3] = compound: Cn1cc(-c2ccc3c(c2)CCN3C(=O)Cc2cccc(C(F)(F)F)c2)c2c(N)ncnc21
How it was run: as §1

quisinostat = compound: Cn1cc(CNCC2CCN(c3ncc(C(=O)NO)cn3)CC2)c2ccccc21 [quisinostat]
How it was run: as §1

tipifarnib = compound: Cn1cncc1[C@@](N)(c1ccc(Cl)cc1)c1ccc2c(c1)c(-c1cccc(Cl)c1)cc(=O)n2C [tipifarnib]
How it was run: as §1

[4] = compound: NC(=O)Nc1cc(-c2cccc(F)c2)sc1C(=O)N[C@H]1CCCNC1
How it was run: as §1

[5] = compound: NC(=O)c1cnc(N[C@@H]2CCCC[C@@H]2N)nc1Nc1cccc(-n2nccn2)c1
How it was run: as §1

[6] = compound: NC1(c2ccc(-c3nc4ccn5c(=O)[nH]nc5c4cc3-c3ccccc3)cc2)CCC1
How it was run: as §1

vorinostat = compound: O=C(CCCCCCC(=O)Nc1ccccc1)NO [vorinostat]
How it was run: as §1

silmitasertib = compound: O=C(O)c1ccc2c(c1)nc(Nc1cccc(Cl)c1)c1ccncc12 [silmitasertib]
How it was run: as §1

[7] = compound: O=C1NC(=O)C(c2cnc3ccccn23)=C1c1cn2c3c(cc(F)cc13)CN(C(=O)N1CCCCC1)CC2
How it was run: as §1

[8] = compound: NCC(=O)Nc1ccc(-n2nc(C(F)(F)F)cc2-c2ccc3c(ccc4ccccc43)c2)cc1
How it was run: as §1

entospletinib = compound: c1cn2cc(-c3ccc4cn[nH]c4c3)nc(Nc3ccc(N4CCOCC4)cc3)c2n1 [entospletinib]
How it was run: as §1

Measured: log2 fold change

SIX5 (UniProt Q8N196)
inactive: nilotinib 0.06 | [1] -0.05 | dasatinib 0.02 | [2] 0.074 | [3] -0.064 | quisinostat -0.141 | tipifarnib 0.02 | [4] 0.08 | [5] 0.092 | [6] -0.025 | vorinostat 0.162 | silmitasertib -0.011 | [7] -0.097

TAF11 (UniProt Q15544)
UniProt Q15544, sequence (Q15544 whole entry, looked up): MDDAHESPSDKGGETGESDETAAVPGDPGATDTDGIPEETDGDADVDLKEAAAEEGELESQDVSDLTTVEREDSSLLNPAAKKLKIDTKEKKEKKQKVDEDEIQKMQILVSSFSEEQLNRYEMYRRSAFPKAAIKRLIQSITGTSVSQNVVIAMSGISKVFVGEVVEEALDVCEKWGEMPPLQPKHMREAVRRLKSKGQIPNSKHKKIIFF
inactive: nilotinib 0.05 | [1] -0.049 | dasatinib -0.142 | [2] -0.034 | [3] -0.051 | quisinostat -0.085 | tipifarnib 0.057 | [4] 0.046 | [5] -0.03 | [8] -0.005 | [7] 0.05 | entospletinib -0.073

SPIRE1 (UniProt Q08AE8)
inactive: nilotinib 0.064 | [1] 0.011 | dasatinib 0.037 | [2] -0.03 | [3] 0.025 | quisinostat -0.186 | tipifarnib 0.055 | [4] -0.032 | [5] 0.042 | [6] -0.01 | [8] 0.092 | vorinostat 0.15 | silmitasertib -0.02 | [7] -0.129 | entospletinib 0.076

TAOK2 (UniProt Q9UL54)
inactive: nilotinib 0.033 | [1] -0.069 | dasatinib -0.231 | [2] 0.012 | [3] 0.052 | tipifarnib 0.033 | [4] 0.022 | [5] -0.008 | [8] 0.015 | [7] -0.051 | entospletinib 0.01
active: quisinostat -0.516

SMG7 (UniProt Q92540)
inactive: nilotinib 0.001 | [1] -0.034 | dasatinib 0.003 | [2] -0.058 | [3] 0.03 | quisinostat 0.062 | tipifarnib -0.072 | [4] 0.054 | [5] -0.067 | [6] 0.04 | [8] 0.158 | vorinostat -0.053 | silmitasertib 0.027 | [7] -0.035 | entospletinib 0.054

SPR (UniProt P35270)
UniProt P35270, sequence (P35270 whole entry, looked up): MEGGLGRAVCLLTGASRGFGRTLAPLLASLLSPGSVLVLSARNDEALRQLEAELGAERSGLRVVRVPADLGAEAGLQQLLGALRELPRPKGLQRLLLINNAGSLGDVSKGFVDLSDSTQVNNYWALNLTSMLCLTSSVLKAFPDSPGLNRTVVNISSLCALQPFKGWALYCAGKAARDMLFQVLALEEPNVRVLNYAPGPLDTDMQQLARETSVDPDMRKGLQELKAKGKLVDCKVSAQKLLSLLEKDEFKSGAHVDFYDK
inactive: nilotinib -0.063 | [1] 0.01 | dasatinib 0.201 | [2] 0.012 | [3] 0.075 | quisinostat 0.077 | tipifarnib 0.035 | [4] 0.01 | [5] 0.02 | [6] 0.009 | [8] -0.037 | vorinostat -0.199 | silmitasertib 0.308 | [7] 0.219 | entospletinib 0.003

SPNS1 (UniProt Q9H2V7)
UniProt Q9H2V7, sequence (Q9H2V7 whole entry, looked up): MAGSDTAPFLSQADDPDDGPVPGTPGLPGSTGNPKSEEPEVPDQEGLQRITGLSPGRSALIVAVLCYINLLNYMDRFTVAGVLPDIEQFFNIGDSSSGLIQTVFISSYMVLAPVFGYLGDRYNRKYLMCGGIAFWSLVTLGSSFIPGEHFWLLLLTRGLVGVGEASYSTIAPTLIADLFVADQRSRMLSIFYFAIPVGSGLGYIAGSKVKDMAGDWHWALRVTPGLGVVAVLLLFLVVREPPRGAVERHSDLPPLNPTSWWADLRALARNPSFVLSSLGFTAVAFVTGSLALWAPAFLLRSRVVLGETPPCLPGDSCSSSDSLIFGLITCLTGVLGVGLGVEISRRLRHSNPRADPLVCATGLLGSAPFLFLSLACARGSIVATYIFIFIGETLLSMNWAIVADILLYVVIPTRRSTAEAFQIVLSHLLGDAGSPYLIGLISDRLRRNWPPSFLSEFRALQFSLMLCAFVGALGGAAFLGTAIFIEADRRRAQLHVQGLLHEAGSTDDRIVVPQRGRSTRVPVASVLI
inactive: nilotinib 0.04 | [1] -0.025 | dasatinib 0 | [2] -0.017 | [3] 0.028 | quisinostat -0.039 | tipifarnib 0.069 | [4] -0.032 | [5] 0.013 | [6] -0.005 | [8] 0.086 | vorinostat -0.022 | silmitasertib 0.033 | [7] -0.025 | entospletinib -0.045

SYK (UniProt P43405)
inactive: nilotinib 0.02 | [1] -0.031 | dasatinib -0.067 | [2] 0 | [3] 0.01 | quisinostat -0.077 | tipifarnib -0.002 | [4] -0.095 | [6] -0.064 | [8] 0.135 | vorinostat -0.138 | silmitasertib 0.053 | [7] 0.016 | entospletinib -0.079

SLC11A2 isoform 3 (UniProt P49281)
inactive: nilotinib -0.099 | [1] -0.108 | dasatinib 0.07 | [2] 0.03 | [3] -0.048 | quisinostat -0.112 | tipifarnib -0.089 | [4] 0.055 | [5] -0.042 | [6] 0.111 | [8] -0.011 | vorinostat 0 | silmitasertib -0.047 | [7] 0.013 | entospletinib -0.054

TAF1B (UniProt Q53T94)
active: [8] 0.673
inactive: nilotinib -0.061 | [1] -0.067 | dasatinib -0.174 | [2] -0.105 | [3] 0.635 | quisinostat -0.064 | tipifarnib -0.103 | [4] 0.017 | [5] 0.015 | [7] -0.044 | entospletinib -0.026

SP1 (UniProt P08047)
UniProt P08047, sequence (P08047 whole entry, looked up): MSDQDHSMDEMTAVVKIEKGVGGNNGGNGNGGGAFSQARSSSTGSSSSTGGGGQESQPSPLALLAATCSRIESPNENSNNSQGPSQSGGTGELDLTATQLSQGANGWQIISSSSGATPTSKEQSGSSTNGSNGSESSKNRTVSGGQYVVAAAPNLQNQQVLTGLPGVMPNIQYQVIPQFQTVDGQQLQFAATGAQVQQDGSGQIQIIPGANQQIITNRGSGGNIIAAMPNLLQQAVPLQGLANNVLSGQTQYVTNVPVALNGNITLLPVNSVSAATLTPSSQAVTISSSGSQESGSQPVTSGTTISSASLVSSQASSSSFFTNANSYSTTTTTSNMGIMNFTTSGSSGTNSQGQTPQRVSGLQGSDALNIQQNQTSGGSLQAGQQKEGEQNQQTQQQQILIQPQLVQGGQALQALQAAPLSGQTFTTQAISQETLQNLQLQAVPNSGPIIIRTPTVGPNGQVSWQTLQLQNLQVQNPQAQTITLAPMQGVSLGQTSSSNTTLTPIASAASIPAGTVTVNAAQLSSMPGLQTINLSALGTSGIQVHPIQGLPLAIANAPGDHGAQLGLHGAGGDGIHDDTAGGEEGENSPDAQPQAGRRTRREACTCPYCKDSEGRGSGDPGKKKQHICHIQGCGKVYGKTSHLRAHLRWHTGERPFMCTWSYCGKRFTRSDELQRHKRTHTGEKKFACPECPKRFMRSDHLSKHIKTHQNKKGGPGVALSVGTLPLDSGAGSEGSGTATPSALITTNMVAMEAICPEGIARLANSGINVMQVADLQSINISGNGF
inactive: nilotinib -0.035 | [1] -0.02 | dasatinib -0.028 | [2] 0.117 | [3] -0.019 | quisinostat 0.055 | tipifarnib -0.031 | [4] -0.02 | [5] 0.008 | [6] 0.005 | [8] 0.001 | silmitasertib -0.045 | [7] 0.081 | entospletinib -0.006
active: vorinostat -0.376

SVIP (UniProt Q8NHG7)
UniProt Q8NHG7, sequence (Q8NHG7 whole entry, looked up): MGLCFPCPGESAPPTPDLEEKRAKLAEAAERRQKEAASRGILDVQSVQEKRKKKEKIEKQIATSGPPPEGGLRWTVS
inactive: nilotinib -0.006 | [1] 0 | dasatinib -0.066 | [2] 0.089 | [3] -0.013 | quisinostat 0.034 | tipifarnib 0.004 | [4] -0.095 | [5] -0.012 | [6] -0.004 | [8] 0.023 | vorinostat 0.171 | silmitasertib -0.041 | [7] -0.013 | entospletinib -0.012

SLU7 (UniProt O95391)
UniProt O95391, sequence (O95391 whole entry, looked up): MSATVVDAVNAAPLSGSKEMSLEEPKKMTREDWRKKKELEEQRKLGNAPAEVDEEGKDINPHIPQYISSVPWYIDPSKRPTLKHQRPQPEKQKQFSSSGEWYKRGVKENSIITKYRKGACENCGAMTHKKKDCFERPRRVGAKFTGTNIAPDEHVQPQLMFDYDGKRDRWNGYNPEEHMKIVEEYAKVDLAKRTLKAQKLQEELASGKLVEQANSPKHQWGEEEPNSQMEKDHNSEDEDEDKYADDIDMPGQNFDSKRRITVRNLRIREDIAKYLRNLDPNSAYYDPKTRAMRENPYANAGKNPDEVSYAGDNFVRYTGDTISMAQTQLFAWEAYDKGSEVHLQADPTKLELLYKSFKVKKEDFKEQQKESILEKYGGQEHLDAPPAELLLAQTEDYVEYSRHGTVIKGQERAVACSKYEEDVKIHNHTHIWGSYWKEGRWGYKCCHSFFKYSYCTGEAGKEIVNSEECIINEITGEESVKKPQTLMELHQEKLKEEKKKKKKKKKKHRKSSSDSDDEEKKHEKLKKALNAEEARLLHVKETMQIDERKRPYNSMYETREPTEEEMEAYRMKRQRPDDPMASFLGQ
inactive: nilotinib -0.052 | [1] 0.045 | dasatinib -0.025 | [2] 0.047 | [3] 0.013 | quisinostat 0.244 | tipifarnib -0.029 | [4] 0.086 | [6] 0.016 | [8] 0.208 | vorinostat 0.012 | silmitasertib -0.037 | [7] 0.046 | entospletinib -0.024

SMAP2 (UniProt Q8WU79)
inactive: nilotinib -0.058 | [1] 0.026 | dasatinib -0.013 | [2] 0.037 | [3] 0.06 | quisinostat 0.072 | tipifarnib -0.038 | [4] 0.076 | [5] 0.026 | [6] 0.022 | [8] 0 | vorinostat -0.032 | silmitasertib 0.017 | [7] -0.04 | entospletinib -0.028

SLC12A6 (UniProt Q9UHW9)
inactive: nilotinib -0.004 | [1] 0 | dasatinib 0.024 | [2] -0.066 | [3] -0.003 | quisinostat -0.013 | tipifarnib 0.012 | [4] -0.001 | [5] -0.022 | [6] 0.026 | [8] 0.009 | vorinostat 0.15 | silmitasertib -0.045 | [7] 0.003 | entospletinib 0.013

SPAG5 (UniProt Q96R06)
active: vorinostat -0.298
inactive: nilotinib 0.026 | [1] -0.013 | dasatinib -0.006 | [2] 0.001 | [3] 0.02 | quisinostat -0.051 | tipifarnib -0.045 | [4] 0.001 | [5] 0.004 | [6] -0.008 | [8] 0.038 | silmitasertib 0.042 | [7] -0.007 | entospletinib 0.008

SMAD9 (UniProt O15198)
UniProt O15198, sequence (O15198 whole entry, looked up): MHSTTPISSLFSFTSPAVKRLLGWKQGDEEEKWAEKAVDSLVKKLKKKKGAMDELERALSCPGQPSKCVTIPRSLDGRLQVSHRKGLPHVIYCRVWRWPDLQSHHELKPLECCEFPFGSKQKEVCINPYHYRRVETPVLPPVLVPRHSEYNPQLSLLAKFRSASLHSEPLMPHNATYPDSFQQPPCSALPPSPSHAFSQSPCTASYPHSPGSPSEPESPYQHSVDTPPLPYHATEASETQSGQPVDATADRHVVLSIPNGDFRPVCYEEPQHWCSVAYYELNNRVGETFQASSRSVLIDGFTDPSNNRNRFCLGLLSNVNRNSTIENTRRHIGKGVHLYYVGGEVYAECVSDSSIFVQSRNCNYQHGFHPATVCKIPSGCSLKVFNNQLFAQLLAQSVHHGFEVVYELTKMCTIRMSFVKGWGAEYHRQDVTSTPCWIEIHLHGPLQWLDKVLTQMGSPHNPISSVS
active: vorinostat -0.436
inactive: nilotinib 0.066 | [1] 0.054 | dasatinib 0.062 | [2] -0.028 | [3] -0.038 | quisinostat -0.036 | tipifarnib -0.021 | [4] 0.016 | [5] 0.02 | [6] -0.065 | [8] 0.007 | silmitasertib 0.023 | [7] -0.012 | entospletinib 0.017

SMARCA4 (UniProt P51532)
UniProt P51532, sequence (P51532 whole entry, looked up): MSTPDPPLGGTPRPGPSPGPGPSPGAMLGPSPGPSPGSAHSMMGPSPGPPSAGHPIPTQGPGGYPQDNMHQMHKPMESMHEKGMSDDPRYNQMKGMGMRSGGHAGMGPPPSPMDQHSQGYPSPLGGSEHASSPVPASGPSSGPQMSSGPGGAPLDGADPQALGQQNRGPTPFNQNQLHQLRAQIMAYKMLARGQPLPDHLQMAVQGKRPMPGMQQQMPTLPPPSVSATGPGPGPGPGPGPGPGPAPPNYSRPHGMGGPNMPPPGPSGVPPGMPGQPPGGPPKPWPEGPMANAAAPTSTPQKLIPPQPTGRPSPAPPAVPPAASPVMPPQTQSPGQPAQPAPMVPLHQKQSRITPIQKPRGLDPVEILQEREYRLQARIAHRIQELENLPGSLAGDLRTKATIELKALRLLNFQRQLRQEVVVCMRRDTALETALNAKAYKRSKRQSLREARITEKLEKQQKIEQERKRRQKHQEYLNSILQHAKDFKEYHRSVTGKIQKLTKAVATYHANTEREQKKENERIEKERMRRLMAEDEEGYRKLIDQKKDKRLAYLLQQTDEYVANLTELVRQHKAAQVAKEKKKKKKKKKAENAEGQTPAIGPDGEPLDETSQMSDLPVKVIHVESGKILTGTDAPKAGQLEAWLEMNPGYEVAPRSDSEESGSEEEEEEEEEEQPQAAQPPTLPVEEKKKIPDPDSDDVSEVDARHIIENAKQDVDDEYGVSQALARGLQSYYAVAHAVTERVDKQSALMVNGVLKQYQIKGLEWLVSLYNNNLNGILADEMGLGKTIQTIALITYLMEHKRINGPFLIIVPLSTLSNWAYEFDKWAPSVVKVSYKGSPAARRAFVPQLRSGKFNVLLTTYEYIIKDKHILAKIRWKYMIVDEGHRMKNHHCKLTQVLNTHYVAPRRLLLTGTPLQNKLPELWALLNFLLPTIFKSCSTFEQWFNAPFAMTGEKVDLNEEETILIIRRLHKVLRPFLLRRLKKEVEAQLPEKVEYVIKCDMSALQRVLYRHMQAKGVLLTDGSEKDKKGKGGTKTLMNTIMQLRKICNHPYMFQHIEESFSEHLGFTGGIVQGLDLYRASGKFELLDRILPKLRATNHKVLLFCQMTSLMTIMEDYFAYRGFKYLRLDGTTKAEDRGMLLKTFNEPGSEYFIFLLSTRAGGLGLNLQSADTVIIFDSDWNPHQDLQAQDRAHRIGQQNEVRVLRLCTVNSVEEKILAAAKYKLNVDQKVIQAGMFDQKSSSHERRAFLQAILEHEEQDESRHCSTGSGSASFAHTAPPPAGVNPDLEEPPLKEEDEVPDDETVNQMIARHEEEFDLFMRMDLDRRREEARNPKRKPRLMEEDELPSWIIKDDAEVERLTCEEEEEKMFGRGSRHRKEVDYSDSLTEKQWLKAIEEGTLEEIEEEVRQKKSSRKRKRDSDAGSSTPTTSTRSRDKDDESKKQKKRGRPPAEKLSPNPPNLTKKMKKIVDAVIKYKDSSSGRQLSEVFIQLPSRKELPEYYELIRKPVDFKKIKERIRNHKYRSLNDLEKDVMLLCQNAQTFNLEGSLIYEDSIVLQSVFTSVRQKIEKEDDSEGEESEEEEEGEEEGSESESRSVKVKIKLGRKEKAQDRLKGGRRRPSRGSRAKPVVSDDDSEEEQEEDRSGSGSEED
active: vorinostat -0.246
inactive: nilotinib -0.002 | [1] 0.023 | dasatinib -0.042 | [2] -0.019 | [3] 0.004 | quisinostat -0.029 | tipifarnib -0.018 | [4] 0.043 | [5] 0.004 | [6] -0.024 | [8] 0.015 | silmitasertib 0.021 | [7] -0.028 | entospletinib -0.008

SYPL1 (UniProt Q16563)
UniProt Q16563, sequence (Q16563 whole entry, looked up): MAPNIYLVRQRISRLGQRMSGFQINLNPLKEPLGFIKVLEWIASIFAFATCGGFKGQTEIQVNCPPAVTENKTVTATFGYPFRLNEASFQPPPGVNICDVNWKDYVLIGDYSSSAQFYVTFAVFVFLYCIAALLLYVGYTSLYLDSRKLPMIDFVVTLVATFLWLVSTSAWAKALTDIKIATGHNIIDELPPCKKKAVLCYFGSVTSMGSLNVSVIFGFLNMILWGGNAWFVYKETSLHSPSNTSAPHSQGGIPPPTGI
inactive: nilotinib -0.005 | [1] -0.006 | dasatinib 0.013 | [2] 0.025 | [3] -0.014 | quisinostat -0.075 | tipifarnib 0.034 | [4] -0.002 | [5] -0.013 | [6] -0.044 | [8] -0.003 | vorinostat 0.005 | silmitasertib -0.03 | [7] -0.02 | entospletinib 0.014

SOAT1 (UniProt P35610)
active: nilotinib 0.313
inactive: [1] -0.019 | dasatinib 0.071 | [2] -0.065 | [3] -0.022 | quisinostat -0.12 | tipifarnib 0.072 | [4] -0.042 | [5] 0.045 | [6] -0.013 | [8] 0.014 | vorinostat 0.005 | silmitasertib 0 | [7] -0.037 | entospletinib 0.015
